In ChEMBL document CHEMBL3433997, “St. Jude Leishmania screening dataset” (2016):

Legend:
Type in all cases: functional
[1] = target: Solute carrier family 2, facilitated glucose transporter member 1 (Homo sapiens) (UniProt P11166); experiment: ST_JUDE_LEISH: Cytotoxicity at 2uM final concentration against transgenic Leishmania Mexicana promastigotes LmGLUT1 that are glucose transport deficient and complemented with the human glucose transporter GLUT1. Activity is measured by DNA content using SYBR green in vitro
[2] = target: Hexose transporter 1 (Plasmodium falciparum) (UniProt O97467); experiment: ST_JUDE_LEISH: Cytotoxicity at 2uM final concentration against transgenic Leishmania Mexicana promastigotes LmPfHT that are glucose transport deficient and complemented with the Plasmodium falciparum hexose transporter. Activity is measured by DNA content using SYBR green in vitro
[3] = target: Glucose transporter (Leishmania mexicana) (UniProt O61059); experiment: ST_JUDE_LEISH: Cytotoxicity at 2uM final concentration against transgenic Leishmania Mexicana promastigotes LmGT2 that are glucose transport deficient and complemented with the L. Mexicana glucose transporter 2. Activity is measured by DNA content using SYBR green in vitro

Chain of Solute carrier family 2, facilitated glucose transporter member 1 (Homo sapiens) (P11166 whole entry): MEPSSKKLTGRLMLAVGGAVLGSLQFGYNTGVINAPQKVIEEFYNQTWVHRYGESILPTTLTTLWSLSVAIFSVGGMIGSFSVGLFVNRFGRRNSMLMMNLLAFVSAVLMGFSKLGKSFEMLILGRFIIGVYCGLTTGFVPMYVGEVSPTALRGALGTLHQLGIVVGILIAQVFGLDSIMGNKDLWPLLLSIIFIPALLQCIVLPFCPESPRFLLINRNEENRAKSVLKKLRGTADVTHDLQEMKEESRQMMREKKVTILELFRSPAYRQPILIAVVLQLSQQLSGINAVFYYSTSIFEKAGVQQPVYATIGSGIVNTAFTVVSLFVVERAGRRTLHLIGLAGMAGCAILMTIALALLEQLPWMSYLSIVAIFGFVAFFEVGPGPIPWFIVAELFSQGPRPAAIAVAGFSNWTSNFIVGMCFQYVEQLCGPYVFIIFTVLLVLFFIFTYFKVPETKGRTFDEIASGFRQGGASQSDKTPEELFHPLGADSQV

| Structure (SMILES) | inhibition [1] | inhibition [2] | inhibition [3] |
| --- | --- | --- | --- |
| CCN(CC)c1ccc2nc(N)nc(N)c2c1Cl | 5.94% | 6.11% | 4.52% |
| NC1CCN(CCc2ccc(NS(=O)(=O)c3ccc(-c4ccccc4)cc3)cc2)CC1 | 0.64% | -0.24% | 0.08% |
| COc1cc([N+](=O)[O-])ccc1NC(=O)c1cc(Cl)ccc1O | 7.76% | 6.83% | 7.02% |
| O=C(Cn1c(CCc2cccc(F)c2F)cc(=O)c2ccccc21)N(Cc1ccc(-c2ccc(C(F)(F)F)cc2)cc1)C1CCN(CCO)CC1 | 4.1% | 3.74% | 4.47% |
| O=C(Nc1ccccc1)c1cccc(Nc2nccc(Nc3ccc(Oc4ccccc4)cc3)n2)c1 | 0.65% | 1.07% | 0.87% |
| Cc1sc(CNCCCNc2cc(=O)c3ccccc3[nH]2)c(I)c1C | 3.11% | 2.66% | 1.68% |
| Oc1ccccc1CNC1CCCCC1NCc1ccccc1O (centres undefined) | 7.77% | 9.96% | 4.48% |
| CCOC(=O)c1cc(C(=O)NCCCCN2CCC(c3ccc4c(c3OC)CCCC4)CC2)ccc1-c1ccc(C(F)(F)F)cc1 | -2.37% | 4.37% | 1.36% |
| COc1ccc(NC(=O)/C=C/c2ccc(-c3ccccc3)cc2)cc1N1CCN(C)CC1 | 2.62% | 3.25% | 0.83% |
| CC(C)CN(C)c1ncnc2c1nc(-c1cncc(C#N)c1)n2CCNCc1ccccc1 | 3.34% | 3.26% | 4.39% |
| Cn1cccc1C(=O)C(=O)Nc1ccc(-c2ccc(-c3nc4cc(F)ccc4[nH]3)cc2)cc1 | 8.15% | -0.07% | -0.45% |
| CS(=O)(=O)NCCCNCc1ccc(-c2ccc(-c3nc4cc(C(F)(F)F)ccc4[nH]3)cc2)cc1 | 2.14% | 2.39% | 1.11% |
| Cc1cccc2nc(-c3ccc(-c4ccc(NC(=O)CN5CCN(C)CC5)cc4)cc3)[nH]c12 | 2.26% | 1.8% | 4.7% |
| Clc1cccc(Cl)c1CCNCC1CCN(CC2CCCCC2)CC1 | 5.48% | 5.47% | 6.54% |
| CN(C)CC1CCCN1Cc1ccccc1-c1cnn(C)c(=O)c1Oc1cccc(C#N)c1 (centres undefined) | 1.03% | 1.03% | 3.52% |
| O=C(NCCN1CCC(c2ccncc2)CC1)c1cccc(Nc2nccc(Nc3ccc(Oc4ccccc4)cc3)n2)c1 | -0.12% | -0.29% | -0.06% |
| NC(=O)c1ccccc1OCC(=O)Nc1cccc(-c2ccc(-c3nc4ccccc4[nH]3)cc2)c1 | 8.01% | 6.11% | 2.43% |

| Structure (SMILES) | inhibition [1] | inhibition [2] | inhibition [3] |
| --- | --- | --- | --- |
| COc1ccc(S(=O)(=O)N(CCCN2CCN(C)CC2)Cc2csc(-c3ccc(CNCc4ccccc4)cc3)n2)cc1 | -1.13% | 2.47% | 1.67% |
| Cc1cc(NCCc2cccc(F)c2)nc(NC(=N)Nc2cccc(C(F)(F)F)c2)n1 | 3.82% | 2.87% | 2.41% |
| COc1cc2ccccc2cc1CNCCCCCCNCc1cc2ccccc2cc1OC | 5.18% | 6.05% | 5.15% |
| COc1cccc(-c2csc(C(=O)NCC3CCN(Cc4ccc(C(C)C)cc4)C3)c2)c1 (centres undefined) | -0.64% | -1.41% | 0.03% |
| Cc1cccc2nc(-c3cccc(-c4cccc(C(=O)NCCN5CCCC5)c4)c3)[nH]c12 | 1.04% | 1.28% | -0.38% |
| CCOc1ccc(-c2nonc2NC(=O)CC(C)C)cc1OCC | -0.61% | -0.84% | -1.25% |
| CC(=O)c1cccc2c(NC(=O)Nc3ccc4nccc(N5CCN(C)CC5)c4c3)cccc12 | 7.67% | 6.04% | 7.35% |
| COCCN1CCN(Cc2ccc(-c3ccc(-c4nc5cccc(C)c5[nH]4)s3)cc2)CC1 | 8.84% | 6.85% | 4.87% |
| O=S(=O)(c1ccccc1)n1ccc2cc(Nc3ncnc4cc(C#C[C@H]5CCCN5)sc34)ccc21 | 2.91% | 2.14% | -0.2% |
| COC(=O)c1cccc(CNCc2cccc(-c3ccc(-c4nc5cccc(C)c5[nH]4)cc3)c2)c1 | 11.9% | 7.9% | 8.52% |
| O=C(C=Cc1cccs1)N(CCCn1ccnc1)c1nc2ccc(F)cc2s1 | 4.66% | 4.09% | 2.51% |
| CCOC(=O)NC1=NC(C)(C)N(OCc2ccc(Cl)c(Cl)c2)C(NC(=O)OCC)=N1 | 3.54% | 2.08% | 2.54% |
| O=C(Nc1cccc(-c2cccc(-c3nc4ccccc4[nH]3)c2)c1)Nc1ccc(Cl)c(Cl)c1 | 6.2% | 6.7% | 7.6% |
| COc1cccc(Nc2nc(N)c3ccccc3n2)c1 | 22.4% | 18.8% | 7.62% |
| CN1CCN(Cc2ccc(-c3cccc(-c4nc5ccccc5[nH]4)c3)cc2)CC1 | 1.13% | 0.78% | -2.4% |
| CC(Cc1ccc(CNC(=O)c2ccc(CC(C)NCCc3cccc(Cl)c3)cc2)cc1)NCCc1cccc(Cl)c1 (centres undefined) | 1.09% | 8.32% | 2.1% |
